In the library only some 0.8% were active in any assay of this set; here they are far more common.
PI4K2A inh = qHTS for small molecular inhibitors of PI4K2A; Phosphatidylinositol 4-kinase type 2-alpha (Homo sapiens), Q9BTU6; purified PI4K2A, ADP-Glo luminescence, 1 h; active compounds read low; activity change, negative = inhibition, % at 76.9 µM; 420,000 compounds, 0.13% hits; AID 1346378, 2018; in the data active = activity change below about -50%; inconclusive = mostly about -30% to -49%;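 also: -100% = wells without enzyme as full effect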
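ADP-Glo luminescence measured ADP generated by PI4K2A enzyme (4 ug/mL before mixing) with 1.2 mM PI substrate (pre-mix) and 300 microM ATP (pre-mix). Tris pH7.5 buffer with MgCl2, Triton X-100; 1 h reaction at ambient temperature.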
PGK inhibitor = qHTS Assay to Find Inhibitors of Phosphoglycerate Kinase; PGK/GAPDH coupled, Kinase-Glo luminescence, 60 min; Potency, µM (series often up to 57.5 µM), without a hit: top-dose activity change, negative = inhibition, hits mostly inhibitors; 380,000 compounds, 0.043% hits; also: potency is read from the fitted curve at half-maximal effect; nearly all actives have a fitted effect of over 60% in size
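Recombinant glycosomal PGK reaction used 1,3-bisphosphoglycerate generated in-well by GAPDH (100nM final) in 100mM TEA pH 7.6, 5mM MgCl2, 0.01% Tween-20. After 60 minutes at room temperature, ATP was read by Kinase-Glo Plus luminescence end-point.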
APE1 inh = qHTS Assay for Inhibitors of the Human Apurinic/apyrimidinic Endonuclease 1 (APE1); DNA repair nuclease/redox regulator APEX1 (Homo sapiens), P27695; recombinant APE1, TAMRA/BHQ-2 abasic DNA cleavage fluorescence; Potency, µM (top dose mostly 65.8 µM), for inactives: at the highest dose activity change, negative = inhibition, usual class: inhibitors; 350,000 compounds, 0.35% hits;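 also: potency is read from the fitted curve at half-maximal effect; plate controls were vehicle for no effect and reference inhibitor for full effect; nearly all actives have a fitted effect of over 55% in size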
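Incision of a quenched TAMRA/BHQ-2 THF abasic-site duplex (50 nM) by 0.75 nM APE1, after 15 min compound preincubation, measured as fluorescence increase over three 60 s reads. Values normalized to buffer, DMSO and NSC13755 control wells.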
TDP1 inh = qHTS Assay for Inhibitors of Tyrosyl-DNA Phosphodiesterase (TDP1); 350,000 compounds, 0.28% hits; recombinant TDP1, AlphaScreen DNA substrate cleavage; AID 485290, 2010; Potency, µM (titrated, usually from 130 µM), without a hit: at the highest dose activity change, negative = inhibition, usual class: inhibitors; also: potency is read from the fitted curve at half-maximal effect; nearly all actives have a fitted effect of over 40% in size
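AlphaScreen read-out: signal falls as enzyme removes the 3' tyrosine-FITC from a 5'-biotinylated DNA oligo (15 nM, 5 min, RT). Enzyme was E. coli-made recombinant Tdp1 at 1 nM, exposed to compound for 15 min beforehand; beads 10 ug/ml, 10 min.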
Tb PFK inh = qHTS Assay to Find Inhibitors of T. brucei phosphofructokinase. T. brucei PFK, ADP-Glo luminescence. Potency, µM (titrated, usually from 57.5 µM), inactives show top-dose activity, negative = inhibition, actives largely listed as inhibitors. 330,000 compounds, 0.17% hits. AID 485367, 2010;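 also: potency is read from the fitted curve at half-maximal effect; 0% = uninhibited 1x PFK enzyme wells and -100% = no-enzyme wells; nearly all actives have a fitted effect of over 60% in size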
Target sequence (O15648 whole entry, looked up): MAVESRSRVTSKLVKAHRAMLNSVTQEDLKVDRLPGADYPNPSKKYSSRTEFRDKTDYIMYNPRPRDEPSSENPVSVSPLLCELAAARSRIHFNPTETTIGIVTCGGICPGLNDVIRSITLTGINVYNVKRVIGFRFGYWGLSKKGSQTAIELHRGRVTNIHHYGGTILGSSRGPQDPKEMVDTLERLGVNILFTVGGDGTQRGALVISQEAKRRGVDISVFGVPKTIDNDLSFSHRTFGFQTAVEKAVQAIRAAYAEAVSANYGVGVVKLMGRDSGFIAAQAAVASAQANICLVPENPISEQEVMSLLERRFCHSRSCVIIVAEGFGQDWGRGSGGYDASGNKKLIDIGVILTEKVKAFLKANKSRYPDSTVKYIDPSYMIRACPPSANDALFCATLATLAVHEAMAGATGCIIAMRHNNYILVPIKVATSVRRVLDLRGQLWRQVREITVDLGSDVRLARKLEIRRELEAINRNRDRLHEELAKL
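Activity is normalized to no-enzyme wells (full inhibition) and 1.25 nM enzyme wells (no inhibition). Reaction: 0.5 mM F6P, 0.1 mM ATP, 45 min RT, ADP-Glo luminescence; concentration-response curves fitted and classed by quality.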
FEN1 inhibitor = qHTS Assay for the Inhibitors of Human Flap endonuclease 1 (FEN1); P39748; Recombinant FEN1 flap cleavage, fluorescence, 15 min; Potency, µM (series often up to 114 µM), for the others: top-dose activity change, negative = inhibition, most hits filed as inhibitors; 390,000 compounds, 0.35% hits; also: potency is read from the fitted curve at half-maximal effect; nearly all actives have a fitted effect of over 65% in size
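In this screen, 50 nM flap DNA substrate was added to 10 nM FEN1 pretreated with compound for 15 min at room temperature; cleavage was followed with reads at 0 and 15 min, and Hill fitting gave concentration–response parameters.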
* = called active by the depositor; i = inactive; ? = inconclusive; . = not tested or not shown; [ ] = dose if it differs, or a comment. Unless noted, calls follow the shape of the dose curve; as a rule, active = well fitted curve in the direction sought with a large enough effect; inconclusive = small, poorly fitted or top-dose-only effect, or another doubt; inactive = no such curve, though single readings can be large; an effect the other way counts as inactive or inconclusive. Unless noted, % is scaled to controls: 0 for no effect and ±100 for the full control effect.

SMILES	PI4K2A inh	PGK inhibitor	APE1 inh	TDP1 inh	Tb PFK inh	FEN1 inhibitor
Cc1csc(NC(=O)c2cn3ccccc3n2)n1	-56*	?	3%	3%	-29%	-4%
CC1=NN(c2cccc([N+](=O)[O-])c2)C(=O)C1	-50*	i	10%	8%	6%	13%
CC1=NN(c2ccc(N)cc2)C(=O)C1	-66*	-14%	?	5%	-24%	?
COc1ccc(CCNCC(=O)Nc2ccc(C)c(Br)c2)cc1OC	2	i	37%	.	-3%	35%
Cc1nn(CCCC(=O)NCCc2ccc(Cl)cc2)c(=O)c2c1sc1ccccc12	1	-4%	.	6%	.	45µM*
COc1ccccc1-c1nc2s/c(=C\c3cccs3)c(=O)n2n1	116	5%	-7%	-2%	-7%	-4%
c1ccc(N=Nc2ccc(C3=NCCO3)cc2)cc1	-51*	-16%	.	.	.	.
Nn1cnnc1N/N=C/c1ccc(Cl)c([N+](=O)[O-])c1	-52*	-1%	-9%	7%	-7%	?
O=C(O)c1cc(N2C(=O)C=CC2=O)cc(N2C(=O)C=CC2=O)c1	-24	?	.	.	.	10µM*
Cn1c(=O)n(C)c2cc3[nH]cnc3cc21	5	0%	42%	.	7%	4%
C=C(C)C(=O)Nc1cccc(C2=NOC3(C2)C[C@H](C(N)=O)N(C(=O)c2ccccc2)C3)c1 (some centres not stated)	-25	11µM*	-5%	?	-29%	-17%
O=C(NCc1nnc(-c2nc3ccccc3[nH]2)o1)C1CCCCC1	.	.	.	0%	.	.
Cc1ccc(-n2[nH]c(C)c(N=Nc3cccc(-c4cccc(C(=O)O)c4)c3O)c2=O)cc1C	-8	.	.	.	.	.
Cc1cccc(N2CCN(C(=O)NCc3noc4ccccc34)CC2)c1C	-2	0%	.	5%	.	89µM*
Cn1c(-c2ccc(Br)o2)nc2cc(Br)ccc21	-6	-4%	0%	0%	3%	-10%
CC1=C(O)C(=O)C(C2=C(O)C(=O)C(C)=C(O)C2=O)=C(O)C1=O	-12	?	.	.	.	11%
C/C=C1\[C@H]2C=C(C)C[C@]1(N)c1ccc(=O)[nH]c1C2	-3	.	2%	.	.	.
NNc1nc2c(Cl)c(Cl)ccc2s1	-2	?	3.2µM*	?	?	?
CCN(CC)CC(=O)Nc1cccc2c1C(=O)c1ccccc1C2=O	5	-3%	7%	5%	1%	-6%
O=C(Nc1ccc(Cl)cc1Cl)[C@@H]1CC=C[C@@H]2CCN(Cc3ccccc3)C(=O)[C@@H]21	.	.	.	.	.	0%
Nc1[nH]c(C(=O)c2ccccc2)c(-c2ccc(O)cc2)c1C(=O)NCCc1c[nH]c2ccccc12	-7	.	.	.	.	.
CN(C)c1oc(-c2cccc3ccccc23)nc1C#N	.	.	52%	.	.	.
Cc1[nH][nH]c(=O)c1C(c1ccc(-c2ccc(Cl)c(C(=O)O)c2)o1)c1c(C)[nH][nH]c1=O	-59*	-7%	?	?	12%	?
CCC(=O)OC1(C)C(=O)C=C2C=C(c3ccsc3)OC=C2C1=O (configuration not stated)	-20	-12%	?	-5%	-3%	40µM*
CC(C)(C)n1ncc2c(=O)n(Cc3cc(C(F)(F)F)ccc3Cl)cnc21	.	.	1%	.	.	-26%
SMILES	PI4K2A inh	PGK inhibitor	APE1 inh	TDP1 inh	Tb PFK inh	FEN1 inhibitor
C=Cc1ccc(S(=O)(=O)O)cc1	.	.	14µM*	.	.	.
CC[n+]1c(/C=C2\Sc3ccccc3N2C)ccc2cccc(C)c21	-3	-5%	-1%	5%	2%	13µM*
CC(C)(C)OC(=O)CC(=O)NNC(=O)c1cc2ccccc2[nH]1	.	.	.	-1%	.	.
Nc1nc2c(c(=O)[nH]1)N(C=O)C(CNc1ccc(C(=O)N[C@@H](CCC(=O)O)C(=O)O)cc1)CN2 (some centres not stated)	.	.	11%[21 µM]	.	.	.
CCCCON1C(=O)c2cccc3cccc(c23)C1=O	1	7%	14%	35µM*	0%	2%
CC(=O)Nc1cccc(S(=O)(=O)Nc2ccc(C)c(C)c2)c1	.	.	.	1%	.	.
COC(=O)C[C@H]1c2cc(F)ccc2S(=O)(=O)N1Cc1ccccc1	-60*	-8%	.	.	.	11%
Nc1cc2c3c(cccc3c1)C(=O)N(CCN1CCCC1)C2=O	-5	-6%	?	5%	-19%	25µM*
COCc1cc(=O)[nH]c(Nc2nc(C)c3ccccc3n2)n1	-2	-4%	5%	5%	2%	50µM*
Nc1cccc2[nH]c(C(F)(F)F)nc12	-15	-5%	?	.	?	56µM*
CCC[n+]1c(/C=C/c2c(OC)cc(OC)cc2OC)ccc2ccccc21	.	.	.	.	.	28µM*
C/C(=C(/OCCOc1ccc(Cl)cc1)c1ccc(Cl)cc1Cl)n1ccnc1	3	.	.	.	.	.
CCOC(=O)C1CCN(c2nc(-c3ccc(Br)cc3)cs2)CC1	.	.	56%	.	.	.
CN(C)c1ccc(N=Cc2ccnc3ccccc23)cc1	.	.	.	.	.	45µM*
O=C(COc1ccc2ccccc2c1)Nc1ccc(O)c(-c2nc3ccccc3o2)c1	.	.	.	.	.	-1%
Cc1cc(/C=C/c2c(C)cnc3ccccc23)ccc1N(C)C	.	.	.	.	.	-2%
O=C(CN1C(=O)CCSc2ccc(S(=O)(=O)N3CCOCC3)cc21)Nc1ccccc1Cl	-13	-10%	-29%	-5%	0%	9%
OC[C@@H]1[C@@H](c2ccc(Cl)cc2)C(c2ccccc2)=NN1c1ccccc1	-3	-2%	-9%	?	-3%	?
C=Nc1ccc(/C=C/c2ccnc3ccccc23)cc1	.	.	.	.	.	-20%
CSc1nc(N)c2c3c(sc2n1)CN(C)CC3	-4	-3%	-10%	.	-2%	-1%
CCOc1ccc(/C=C/C(=O)c2cc(Br)ccc(=O)c2O)cc1	-6	-11%	21%	11%	-6%	45µM*
Cc1ccc(NC2CC(=O)N(c3cccc([N+](=O)[O-])c3)C2=O)cc1 (configuration not stated)	2	0%	-3%	5%	-1%	2%

Bioassay records from PubChem.
